# Screens (PubChem)
# Hits are enriched below; roughly 0.28% of the tested compounds scored in any of these assays.
# NPYLR7 agonist – mosquito NPYLR7 agonism; HEK293T NPYLR7/Galpha15, GCaMP6s calcium fluorescence; activation, % at 10 µM; 0.15% of 270,000 active; AID 1259423; in the data active means activation above about 40%;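 further: 0% = vehicle and 100% = reference agonist at the receptor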
# mcGAS lum – mouse cGAS inhibition by luminescence; Q8C6L5; inhibition, % at 12.5 µM; 0.15% of 160,000 active; recombinant cGAS, Kinase-Glo ATP depletion luminescence;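 further: 0% = negative control wells and 100% = reference inhibitor with no enzyme activity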
# hcGAS lum – human cGAS inhibition | recombinant h-cGAS, ATP depletion, Kinase-Glo luminescence | AID 1259398 | Q8N884 | inhibition, % at 12.5 µM | 0.081% of 290,000 active;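 further: 0% = vehicle reaction and 100% = reaction without DNA for no activity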
# Target sequence (Q8N884 whole entry, looked up): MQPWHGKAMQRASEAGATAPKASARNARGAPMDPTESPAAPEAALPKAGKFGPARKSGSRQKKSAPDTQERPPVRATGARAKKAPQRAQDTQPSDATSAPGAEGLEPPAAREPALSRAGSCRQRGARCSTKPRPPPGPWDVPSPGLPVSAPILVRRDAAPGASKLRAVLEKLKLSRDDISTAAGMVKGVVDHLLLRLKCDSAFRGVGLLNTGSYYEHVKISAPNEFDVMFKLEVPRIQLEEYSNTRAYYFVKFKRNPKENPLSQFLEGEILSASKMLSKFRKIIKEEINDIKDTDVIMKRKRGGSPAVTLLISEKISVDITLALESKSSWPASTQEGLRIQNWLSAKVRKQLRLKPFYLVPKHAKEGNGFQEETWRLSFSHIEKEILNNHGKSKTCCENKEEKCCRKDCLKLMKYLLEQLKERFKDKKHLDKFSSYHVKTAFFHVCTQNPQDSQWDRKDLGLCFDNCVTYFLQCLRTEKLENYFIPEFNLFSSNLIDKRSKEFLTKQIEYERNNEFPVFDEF
# The depositor's hits bear a star; x = not tested or not shown; ! = not active in a repeat. Unless noted, no stated cut-off is given here; in the data, active means inhibition above about 40%; inactive means the rest.
SMILES,NPYLR7 agonist,mcGAS lum,hcGAS lum
CCn1cc(C(=O)O)c(=O)c2cc(F)c(N3CCNCC3)cc21,-3,-4,-2
CCCc1c(C(=O)N2CCCN(c3nc4cc(C)c(C)cc4nc3-c3ccccc3)CC2)cnn1-c1ccccc1,5,-6,-6
CCN1CCc2c(sc(NC(=O)COc3ccccc3)c2-c2nc3ccccc3s2)C1,53*,-1,2
N#CC(C(=O)CCc1ccccc1F)c1nnc2n1CCCCC2 (stereo unspecified),19,-17,-6
N#CC(C#N)=Cc1cn(-c2ccccc2)nc1-c1cc2ccccc2o1,-9,x,0
COc1ccc(/C=C/c2ccc3ccccc3n2)c(OC)c1,2,-10,-11
CN1C(=CC=C(C#N)C#N)C=Cc2ccccc21,-6,x,10
Cc1ccccc1N1CCN(c2cc(Cl)nc(SCC(=O)NCCCN3CCCCC3C)n2)CC1 (stereo unspecified),15,-6,-3
COCc1cc(C)nc(OCC(=O)N/N=C\c2cc(I)c(O)c([N+](=O)[O-])c2)c1C#N,0,67*,28
N#CC1C(=N)SC(=N)C(C#N)C1c1cc(Br)ccc1F (stereo unspecified),4,57*,16
Nc1nc2nc(C(F)(F)F)[nH]c2c(=O)[nH]1,-4,x,33
O=[N+]([O-])c1c[n+]([O-])n(-c2ccc3c(c2)OCCO3)n1,2,-8,-2
NS(=O)(=O)c1ccc2[nH]c(=O)c3n[nH]c(=O)n3c2c1,11,x,4
Cc1nc(N(C)C)nc(-c2cccc(-c3ccn(CCCF)n3)c2)c1C,2,x,-5
O=c1c(O)c(-c2cc(O)c(O)c(O)c2)oc2cc(O)cc(O)c12,-3,82*,71*
COc1cc(CNCCN(C)C)cc2c1OCO2,2,-4,-7
CC1=CC(C)C(C(=O)O)C(C(=O)O)C1 (stereo unspecified),43*,-6,-1
N#CC(C#N)=C1C=C2C=C(N3CCCC3)CCC2CC1 (stereo unspecified),90*,-8,-10
Cc1cc(C)nc(SCc2cc(=O)c(OC(=O)C3c4ccccc4Oc4ccccc43)co2)n1,-6,93*,-2
COc1ccc(OCC(=O)NCc2cc(-c3ccc4c(c3)OCO4)on2)cc1,3,-8,-12
O=c1[nH]c2n[nH]c(=S)n2c2c1CCCC2,-2,x,51*
C=CCN1C(=O)NC(c2ccccc2C(F)(F)F)C2=C1CN(C(C(=O)Nc1ccc(OC)cc1)c1ccccc1)C2=O (stereo unspecified),0,-3,-4
c1cc2c(cc1CN1COc3cc4c(cc3C1)OCO4)OCO2,9,x,-9
COc1ccccc1C1c2cccn2CCCN1Cc1ccccc1[N+](=O)[O-] (stereo unspecified),7,-5,81*
CC(C)c1ccc(/C=C2\Oc3c(ccc4c3CN(C3CCS(=O)(=O)C3)CO4)C2=O)cc1 (stereo unspecified),43,-7,-7
SMILES,NPYLR7 agonist,mcGAS lum,hcGAS lum
CCOC(=O)c1ccc2c(c1)nc(SCc1cc3c(cc1Cl)OCO3)n2Cc1cccc(F)c1,13,-7,-2
CC(NC(=O)c1ccc(C(C)(C)C)cc1)C(=O)N1CCC(C(=O)c2ccccc2)CC1 (stereo unspecified),-7,x,-5
Cc1ccc(CN(C)C(=O)CCl)o1,-1,7,4
COc1ccc(/C=C2\Oc3c4c(cc(C)c3C2=O)OCN(CC2CCCO2)C4)cc1OC (stereo unspecified),15,3,1
CCCNC(=O)NC(=O)CSc1nnc(N2CCCCC2)n1-c1ccc(C)cc1,-2,x,4
CC1C(=O)N(c2cccc(F)c2)CCN1C(=O)C1CC1 (stereo unspecified),44*,-1,2
CC1=NN(c2ccc(Cl)c(C(=O)O)c2)C(=O)/C1=C\c1ccc(Br)c([N+](=O)[O-])c1,4,50*,7
Cc1cc(C(=O)N(C)CCc2noc(C(C)C)n2)ccc1F,x,-14,2
COc1ccc(CN2CCN(Cc3cccn3-c3ncccn3)CC2CCO)c(F)c1 (stereo unspecified),-5,x,1
Cc1ccc(-c2nnc(SCC(=O)c3ccc4c(c3)OCO4)o2)cc1,x,-5,-3
O=c1nc2sc3[nH]c(=O)sc3cc-2s1,244*,46*,6
O=C(NCCN1CCN(S(=O)(=O)c2ccc3ccccc3c2)CC1)C(=O)Nc1ccc(Cl)cc1,9,-2,-9
CCOC(=O)C(Cc1ccc(Cl)cc1)NC(=O)CCC(=O)N1CCN(c2ccccn2)CC1 (stereo unspecified),-5,-8,-5
O=C1c2cccc3c(NCCO)ccc(c23)C(=O)N1CCO,107*,-3,-4
O=C1c2ccccc2C(=O)c2c(O)c(O)cc(O)c21,-2,6,-24
O=C(O)CN1C(=O)/C(=C/c2c(F)cccc2Cl)SC1=S,-4,-1,-3
CN(Cc1cnc2ccccc2n1)C(=O)C1CC2(CCNCC2)CN1 (stereo unspecified),58*,-9,-6
CCN1CCN(C(=O)c2ccc(Cn3ccsc3=NC(=O)c3ccc(OC)c(OC)c3)o2)CC1,45*,x,-16
O=C1NC(=S)SC1=Cc1ccc(C(=O)O)cc1,13,65*,33
Cc1csc(=O)n1CC(=O)OCc1csc(-c2ccccn2)n1,4,-7,-8
Cc1ccccc1Cn1c(CCNC(=O)c2ccco2)nc2ccccc21,-3,-8,-5
O[C@@H]1CN(Cc2ccncc2Cl)CC[C@H]1c1ccc2c(c1)OCO2,49*,x,-4
CC1CCN(CC2(O)CCCN(Cc3ccc(F)cc3)C2=O)CC1 (stereo unspecified),1,x,-7
CC(=O)c1cccc(OCc2cc(C(=O)NCC3CCOCC3)n[nH]2)c1,12,x,-14
CCCCS(=O)(=O)Cc1ccc(F)cc1,-5,-1,5
SMILES,NPYLR7 agonist,mcGAS lum,hcGAS lum
CCS(=O)(=O)Nc1ccc(C2=NN(S(C)(=O)=O)C(c3ccc(C)cc3)C2)cc1 (stereo unspecified),11,0,-1
CCOC(=O)c1ccc(S(=O)(=O)N2CCN(CC(O)COc3ccc4ccccc4c3)CC2)cc1 (stereo unspecified),4,x,-6
Cc1ccc(Cn2c(=O)c3c(nc4n(CCCN5CCOCC5)c(C)c(C)n34)n(C)c2=O)cc1,9,-7,-4
CCN1CCN(c2ccc(C(=O)C=Cc3ccc(O)c(OC)c3)cc2F)CC1,93*,x,-8
COCCN1CC(CO)C2(CCN(C(=O)C3CC=CC3)CC2)C1 (stereo unspecified),x,-7,45*
Cc1ccc(NC(=O)Cn2nc(C)c3cnn(-c4ccc(F)cc4)c3c2=O)c(C)c1,8,x,-9
CCS(=O)(=O)Oc1cccc(CN(Cc2ccco2)C(=O)Nc2ccccc2C(F)(F)F)c1,5,-4,3
CCN1CCc2c(sc(NC(=O)c3ccccc3)c2-c2nc3ccccc3s2)C1,91*,6,17
COc1cccc(C(CNS(=O)(=O)c2ccccc2Br)N(C)C)c1 (stereo unspecified),-3,x,-6
CN(C)Cc1ccc2ccc3cccc4ccc1c2c34,1,x,84*
COc1cc(C2CN(C(=O)CC(C)(C)C)CC2C(=O)NCC(C)C)cc(OC)c1OC (stereo unspecified),7,x,1
O=[N+]([O-])c1ccc2nc(-c3nc4ccc([N+](=O)[O-])cc4[nH]3)[nH]c2c1,4,x,-7
Cc1nc(C(C)N(C)Cc2cnc(-c3cccs3)nc2)c(C)s1 (stereo unspecified),2,-10,-3
NC(=O)C1CCN(C(=O)CCc2ccsc2)CC1,-4,x,-3
N#CC=CN1CCc2ccccc2C1,1,x,-3
